From PubChem BioAssay (NCI) come the findings set out here.

Test in all cases: NCI-60 one-dose screen, 48 h (100 = growth as untreated, 0 = no growth, -100 = all killed)
Assay [1] relates to EKVX NSCLC. The following applies: 10 µM unless noted.
In assay [2] the test system is SN12C renal. The conditions noted are these: 10 µM unless noted.
For assay [3], the system named is UO-31 renal. The conditions noted are these: 10 µM unless noted.
Assay [4] concerns TK-10 renal. The conditions noted are these: 10 µM unless noted.
Assay [5] has as its system ACHN renal. The conditions noted are these: 10 µM unless noted.
Assay [6] relates to CAKI-1 renal. The following applies: 10 µM unless noted.
For assay [7], the system named is A498 renal. The following applies: 10 µM unless noted.
For assay [8], the system named is CCRF-CEM leukemia. The following applies: 10 µM unless noted.
Assay [9] relates to MOLT-4 leukemia. The conditions noted are these: 10 µM unless noted.
Assay [10] relates to SR leukemia. The following applies: 10 µM unless noted.
Assay [11] concerns RPMI-8226 leukemia. The conditions noted are these: 10 µM unless noted.
Assay [12] has as its system OVCAR-8 ovarian. The conditions noted are these: 10 µM unless noted.
Assay [13] has as its system OVCAR-5 ovarian. The following applies: 10 µM unless noted.
The test system of assay [14] is OVCAR-4 ovarian. The following applies: 10 µM unless noted.
Assay [15] concerns SK-OV-3 ovarian. The following applies: 10 µM unless noted.
The subject of assay [16] is IGROV1 ovarian. The conditions noted are these: 10 µM unless noted.
Assay [17] deals with OVCAR-3 ovarian. The conditions noted are these: 10 µM unless noted.
The subject of assay [18] is HS 578T breast. The conditions noted are these: 10 µM.
The test system of assay [19] is NCI/ADR-RES ovarian. The conditions noted are these: 10 µM unless noted.

Compounds without any hit were thinned out: in the full panel of roughly 83,000, 20% have a hit.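 Cell lines were cultured in 96-well plates, exposed to a single compound concentration, and assessed for percent growth 48 hours later.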 A number with no mark means an inactive call. Active and inactive are the calls of the source. The calls were made as follows: active = growth percent below 10; inactive = the rest.

Regarding `COc1cc2c(cc1O)c(=O)n(CCN(C)C)c1c3cc4c(cc3ncc21)OCO4`, the growth was 9.22% (active) in assay [1]; -5.86% (active) in [2]; -46.8% (active) in [3]; -45.5% (active) in assay [4]; -61.8% (active) in assay [5]; -10.2% (active) in assay [6]. Also, the growth in assay [7] was -59.8% (active); in assay [8] it was -11.3% (active); in assay [9], -15.9% (active); in assay [10], 4.06% (active); in assay [11], -30.3% (active); in assay [12], -9.58% (active). For the same compound, the growth in [13] is -1.62% (active); in [14], -1.86% (active); in assay [15] it was 3.14% (active); in assay [16], 0.0353% (active); in assay [17], -39.9% (active); in [18] it was 11.4%. The growth in [19] is -12.6% (active).
Take `Cn1ccnc1C(=O)/C=C/c1ccc(CC(=O)Nc2ccc(C(F)(F)F)cc2)cc1`: the growth was 14.9% in assay [1]; 10% (active) in assay [2]; 22.1% in assay [3]; 32.6% in assay [4]; 27.9% in assay [5]; 33.5% in [6]. Besides, the growth in assay [7] was 64.5%; in assay [8], 8.58% (active); in assay [9], -7.88% (active); in [10] it was 1.17% (active); in assay [11], 3.07% (active); in [12] it was -25.8% (active). Besides, the growth was 22.9% in assay [13]; 43.1% in assay [14]; 53.5% in assay [15]; 9.94% (active) in [16]; 9.48% (active) in [17].
As to `O=C(Cn1cncn1)Nc1ccc(-c2nc3ccccc3s2)cc1`, the growth in [1] was 90.2%; in [2] it was 95.1%; in [3] it was 76.9%; in [4], 106%; in assay [5], 110%; in [6], 93.8%. For the same compound, the growth in [7] is 88.4%; in [8] it was 105%; in assay [9] it was 91.9%; in assay [10], 83.8%; in assay [11], 83.3%; in [12], 94.6%. In addition, the growth was 115% in assay [13]; 80.6% in assay [14]; 99.9% in [15]; 92.4% in assay [16]; 91% in assay [17]; 103% in assay [18]. Besides, the growth in [19] is 102%.
Take `CC[C@@H]1C(=O)N(C)c2cnc(Nc3ccc(C(=O)NC4CCC(N5CCN(CC6CC6)CC5)CC4)cc3OC)nc2N1C(C)C` (some centres undefined): the growth in assay [1] is 21.2%; in [2], 7.06% (active); in [3], -52.3% (active); in assay [4] it was 19.9%; in assay [5], -3.77% (active); in assay [6], 10.6%. Also, the growth in [7] is -51.8% (active); in assay [8], 0.0303% (active); in assay [9] it was -19.6% (active); in assay [10], -11.5% (active); in assay [11], -42.8% (active); in assay [12] it was 1.34% (active). Besides, the growth in [13] was 22.5%; in assay [14], 24.8%; in assay [15], -68.8% (active); in [16], -18.5% (active); in assay [17], -13.8% (active).
`CC(=O)O[C@]1(C)C[C@H](O)[C@]2(O)C=CO[C@H](O[C@@H]3O[C@H](CO)[C@@H](O)[C@H](O)[C@H]3O)[C@@H]21`: the growth was 92.7% in assay [1]; 101% in [2]; 90.6% in [3]; 95.9% in [4]; 108% in [5]; 102% in assay [6]. For the same compound, the growth in [7] was 110%; in [8], 109%; in [9] it was 97.5%; in assay [10] it was 92.3%; in [11] it was 104%; in assay [12] it was 110%. Moreover, the growth in assay [13] is 103%; in assay [14], 99.8%; in assay [15] it was 102%; in assay [16], 100%; in assay [17], 108%; in assay [18], 112%. Also, the growth in [19] is 107%.
On to `CO[C@H](C(=O)N[C@@H](CCCCNC(=O)OCc1ccccc1)C(=O)OC(C)(C)C)[C@@H]1Cc2cc3cc(OC4CC(OC5CC(O)C(O)C(C)O5)C(O)C(C)O4)c(C)c(O)c3c(O)c2C(=O)[C@H]1OC1CC(OC2CC(OC3CC(C)(O)C(O)C(C)O3)C(O)C(C)O2)C(O)C(C)O1` (some centres undefined), for which the growth in assay [1] is -25.1% (active); in assay [2], -7.42% (active); in assay [3], 10.5%; in [4] it was -9.57% (active); in [5], -2.61% (active); in [6], 22.6%. Further, the growth is -89.9% (active) in assay [7]; 3.09% (active) in assay [8]; -12.6% (active) in assay [9]; 7.17% (active) in assay [10]; -5.01% (active) in assay [11]; 12.9% in assay [12]. Also, the growth in [13] was -77.9% (active); in assay [14], 43.1%; in [15] it was -52.7% (active); in assay [16], 22.2%; in [17], 24.8%; in [18], -16.4% (active). For the same compound, in [19], the growth was 73.2%.
With `Cc1csc(-c2nnc(Nc3ccc(Oc4ncccc4-c4ccnc(N)n4)cc3)c3ccccc23)c1`, the growth in assay [1] was 64.8%; in assay [2] it was 52.1%; in assay [3], 32.4%; in [4], 39.7%; in [5] it was 38.8%; in [6], 50.8%. Moreover, the growth in assay [7] was 56.1%; in assay [8] it was 25.1%; in assay [9] it was 32.3%; in assay [10] it was 3.4% (active); in [11], 51.8%; in [12] it was 31%. Further, the growth was 51.5% in assay [13]; 60.3% in assay [14]; 53% in [15]; 24.5% in assay [16]; 56% in assay [17].
As for `CC/C=C\C[C@H]1C/C=C2/C(=O)C=C[C@@H]2C/C=C\CCCC(=O)O1`, the growth was 11.8% in assay [1]; -27.8% (active) in [2]; -90.3% (active) in assay [3]; -38.3% (active) in assay [4]; -89.3% (active) in assay [5]; -35.8% (active) in [6]. The growth in [7] is -50.6% (active); in [8] it was -14.5% (active); in assay [9], -4.8% (active); in [10], 0.487% (active); in assay [11], -19.1% (active); in assay [12], 10% (active). The growth in assay [13] is 21.7%; in assay [14] it was 10.6%; in assay [15] it was 60.2%; in assay [16], -26.7% (active); in [17] it was -47.3% (active); in assay [18], 36.4%.
For the compound `COc1ccc(Cc2cc(-c3ccccc3C)n[nH]c2=O)cc1`, the growth in [1] is 108%; in assay [2], 92.3%; in [3], 76.8%; in assay [4] it was 116%; in [5], 104%; in assay [6], 109%. Further, the growth in assay [7] is 87.2%; in [8], -41.2% (active); in [9], 96.9%; in assay [10] it was 103%; in assay [11], 39.9%; in assay [12], 99.9%. Moreover, the growth in assay [13] was 101%; in [14] it was 92.5%; in assay [15] it was 102%; in assay [16] it was 53.7%; in assay [17], 96.4%; in [18], 90.9%. In addition, in assay [19], the growth is 105%.
